Among the data in PubChem BioAssay (NCATS) are Potency and viability, % of control values, retold here.

Results filed as inconclusive are left out. Activity calls are given as the source filed them. Calls come from the whole dose curve; as a rule, active = well fitted cell-killing curve with a large enough effect; inconclusive = small, poorly fitted or top-dose-only effect, or effect the other way; inactive = no such curve, though single readings can be large or run the other way.
Potency is the fitted concentration of half-maximal effect.

A short description of the assay: Viability qHTS for spleen associated tyrosine kinase inhibitor (SYKi) drug resistant MV4-11 cells (AID 1963824). Note: nearly all actives have a fitted effect of over 35% in size. As to conditions: SYKi-resistant MV4-11 viability, CellTiter-Glo, 72 h; series mostly up to 45 µM. In short, it runs like this: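 SYK inhibitor-resistant MV4-11 AML cells, 500 per well, added to predispensed compounds and incubated 72 hr at 37 C, 5% CO2. Viability measured by CellTiter-Glo luminescence after 10 min at room temperature.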
In general terms: Quantitative high-throughput screening tests each substance at several concentrations.
Take `CC1(C)CCCC2(C)C3=C(C(=O)OC3O)C(O)CC12` (centres undefined): the Potency result was “inactive”.
Still for that read-out and setting: the entry for `CC1CC(=O)C2=C(O1)OC1(C)CCC3C(C)(C)C4OC4C(=O)C3(C)C1C2` (centres undefined) is “inactive”; for `C=C1CCC2C(C)(C(=O)O)CCCC2(C)C1CCC(C)CC(=O)O` (centres undefined) it is 4.53 µM (active).
The same measure, in the same setting: under `NC(N)=NCCC[C@H](NC(=O)c1sccc1NS(=O)(=O)c1cccc2nsnc12)C(=O)O` stands “inactive”; under `CC(C)C(=O)OC[C@H]1O[C@H](O[C@H]2O[C@H](CO)[C@@H](O)[C@H](O)[C@H]2O)[C@H](O)[C@@H](O)[C@@H]1O`, “inactive”; under `C[C@@H](Oc1cc(-n2cnc3ccc(OC4CCN(C)CC4)cc32)sc1C(N)=O)c1ccccc1Cl`, 0.013 µM (active).
For the compound `CC1(C)CC[C@]2(C(=O)O[C@@H]3O[C@H](CO)[C@@H](O)[C@H](O)[C@H]3O)CC[C@]3(C)C(=CCC4[C@@]5(C)C[C@@H](O)[C@H](O)[C@](C)(C(=O)O)C5CC[C@]43C)C2C1O` (some centres undefined), the Potency entry was “inactive”.
Take `CCNC1(C(N)=O)CN(c2nc(C)nc3c(-c4ccc(Cl)cc4)c(-c4ccccc4Cl)nn23)C1`: the Potency was 16.4 µM (active).
Still for that read-out and setting: the entry for `CC1(C(=O)O)CCCC2(C)C3=CCC4CC3(CCC12)CC4CO` (centres undefined) is “inactive”.
The same measure, in the same setting: the figure for `O=C(NO)c1ccc(CC(=O)N(CCO)c2ccccc2)cc1` is 16.4 µM (active); for `CN[C@@H]1[C@H](O[C@H]2[C@H](O[C@@H]3[C@@H](O)[C@H](O)[C@@H](N=C(N)N)[C@H](O)[C@H]3N=C(N)N)O[C@@H](C)[C@]2(O)CO)O[C@@H](CO)[C@H](O)[C@H]1O` it is “inactive”.
Same read-out and setting: under `COc1cc2c(cc1OC)CC(=O)N(CCCNC[C@H]1Cc3cc(OC)c(OC)cc31)CC2` stands 16.4 µM (active); under `CCOC(=O)c1sc(NC(=O)[C@H](C(C)C)n2c(=O)[nH]c3ccccc3c2=O)nc1C`, 16.4 µM (active); under `COc1cc(N2CCC(N3CCN(C)CC3)CC2)ccc1Nc1ncc(Cl)c(-c2c[nH]c3ccccc23)n1`, 0.0116 µM (active).
As for `CC(C)(C)c1ccc(C(=O)Nc2cc(Cl)c(Br)cc2C(=O)O)cc1`, the Potency is 16.4 µM (active).
On to `Nc1ccc(C(=O)N2CC3CC(CN(Cc4ccccc4)C3)C2)cc1`, for which the Potency result is “inactive”.
Still for that read-out and setting: under `CC(C)n1cnc2c(NCc3cccc(C(F)(F)F)c3)ncnc21` stands 20.6 µM (active); under `CC(=O)[C@@H]1CC[C@]2(C(=O)O)CC[C@]3(C)C(CCC4[C@@]5(C)CC[C@H](O)C(C)(C)C5CC[C@]43C)C12` (some centres undefined), 7.09 µM (active); under `COc1ccc(S(=O)(=O)Nc2c(C)cc(C)cc2C)cc1`, 20.6 µM (active).
For the compound `COc1ccc2nc3ccc(OC)cc3c(SCCCN)c2c1`, the Potency was 2.31 µM (active).
Same read-out and setting: the figure for `C=CC(C)(C)C1(CC2NC(=O)C3CCCN3C2=O)C(=O)Nc2cc3c(cc21)C=CC(C)(C)O3` (centres undefined) is 1.12 µM (active); for `CCNC(=O)N1CCN(CCCC(c2ccc(F)cc2)c2ccc(F)cc2)CC1` it is 18.8 µM (active); for `COC(=O)C1=CO[C@@H](O[C@@H]2O[C@H](CO)[C@@H](O)[C@H](O)[C@H]2O)/C(=C\CO)[C@@H]1CC(=O)OCCc1ccc(O)cc1` it is “inactive”.
Turning to `O=C1c2ccccc2-c2nc3nnnn3nc21` (tested in a mixture with another compound), the Potency was 0.103 µM (active).
On the same count and under the same terms, the figure for `COc1c(C(C)C)c(O)c(O)c2c1C(OC)[C@H]1OC(=O)[C@@]23CCCC(C)(C)[C@H]13` (some centres undefined) is 14.3 µM (active); for `Cc1ccc(S(=O)(=O)Nc2ccccc2N2CCCCC2)s1` it is 18.4 µM (active).
As to `CC1(C)CC[C@]2(C(=O)O[C@@H]3O[C@H](CO[C@@H]4O[C@H](CO[C@@H]5O[C@H](CO)[C@H](O)[C@H](O)[C@H]5O)[C@@H](O)[C@H](O)[C@H]4O)[C@@H](O)[C@H](O[C@@H]4O[C@H](CO)[C@@H](O)[C@H](O)[C@H]4O)[C@H]3O)[C@H](O)C[C@]3(C)C(=CCC4[C@@]5(C)CC[C@H](O[C@@H]6OC[C@@H](O)[C@H](O)[C@H]6O)[C@@](C)(C(=O)O)C5CC[C@]43C)[C@@H]2C1` (some centres undefined), the viability, % of control was 90.5% [at 9.25 µM] (inactive).
For `CC(=O)OC12CC(C)C(O)C1/C=C(/COC1OC(CO)C(O)C(O)C1O)CCC1C(/C=C(\C)C2=O)C1(C)C` (centres undefined), the Potency result is “inactive”.
On to `CC1(C)C[C@H]2C3=CCC4[C@@]5(C)CC[C@H](O[C@H]6O[C@H](C(=O)O)[C@@H](O)[C@H](O)[C@H]6O[C@H]6O[C@H](CO)[C@@H](O)[C@H](O)[C@H]6O[C@@H]6O[C@H](CO)[C@@H](O)[C@H](O)[C@H]6O)[C@](C)(CO)C5CC[C@@]4(C)[C@]3(C)CC[C@@]2(C)[C@H](O[C@@H]2OC[C@H](O)[C@H](OC3O[C@H](CO)[C@@H](O)[C@H](O)[C@H]3O)[C@H]2O)[C@@H]1O` (some centres undefined), for which the viability, % of control is 93.8% [at 9.25 µM] (inactive).
